# BAZ2B block – blocks human BAZ2B; AID 504333; 4.4% of 360,000 active; Potency, µM (series often up to 114 µM), inactives show top-dose activity change, negative = inhibition, usual class: inhibitors; AlphaScreen BAZ2B-H3K14Ac peptide displacement; Q9UIF8; also: potency is read from the fitted curve at half-maximal effect; % is scaled to controls: 0 for no effect and ±100 for the full control effect; nearly all actives have a fitted effect of over 60% in size
#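 Inhibition is scored as reduced AlphaScreen emission. The BAZ2B/b-H3(5-23)K14Ac complex (50 nM each) in PBS pH 7.4, 0.01% Tween-20 meets compound (up to 110 uM) for 30 min at RT before bead addition.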
# PI5P4Ka inh – PI5P4K alpha (human) kinase inhibition; max response, %; AID 652105; PI5P4Kalpha enzyme, ADP-Glo luminescence, 60 min; stronger effect = lower value; 1.2% of 330,000 active; active = max response of -50% or lower; inconclusive = between -30% and -50%; inactive = -30% or higher; also: value at the top dose of about 77 µM; % is scaled to controls: 0 for no effect and ±100 for the full control effect
#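 Enzyme plus substrate dispensed, test compounds pinned in, then ATP (5 microM final) added. After 60 min at RT, ADP-Glo reagent 1 for 45 min and reagent 2 for 30 min preceded luminescence imaging.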
# HP1b binding inh – HP1-beta chromodomain-methylated histone interaction inhibition | P83916 | 0.56% of 390,000 active | AID 540317 | Potency, µM (highest dose often 114 µM), inactives show at the top dose activity change, negative = inhibition, usual class: inhibitors | AlphaScreen HP1-beta / biotin-H3K9me3 peptide binding; also: potency is read from the fitted curve at half-maximal effect; nearly all actives have a fitted effect of over 70% in size
# Target sequence (P83916 whole entry, looked up): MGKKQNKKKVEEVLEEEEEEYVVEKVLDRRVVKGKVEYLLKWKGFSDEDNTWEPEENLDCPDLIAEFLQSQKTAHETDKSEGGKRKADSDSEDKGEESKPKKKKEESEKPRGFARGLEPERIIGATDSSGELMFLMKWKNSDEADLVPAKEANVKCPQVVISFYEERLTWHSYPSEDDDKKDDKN
#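 HP1-beta protein (50 nM final) preincubated 30 min at room temperature with biotinylated H3(1-18)K9me3 peptide (50 nM) in PBS pH 7.4, 0.01% Tween-20, then compound added for 30 min. AlphaScreen streptavidin donor/nickel chelate acceptor beads (10 ug/mL final), 30 min dark, luminescence read.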
# JMJD2A Tudor inh – JMJD2A Tudor domain (human) inhibition | Potency, µM (doses to about 114 µM), for the others: at the highest dose activity change, negative = inhibition, most hits filed as inhibitors | AlphaScreen JMJD2A-Tudor / H3K4me3 peptide binding | 4.4% of 390,000 active | O75164; also: potency is read from the fitted curve at half-maximal effect; % is scaled to controls: 0 for no effect and ±100 for the full control effect; nearly all actives have a fitted effect of over 50% in size
# G9a block – G9a (human) methyltransferase inhibition. G9a H3K9 monomethylation, AlphaScreen, 2 h. AID 504332. Q96KQ7. 8.8% of 350,000 active. Potency, µM (top dose mostly 102 µM), for the others: at the top dose activity, negative = inhibition, usual class: inhibitors; also: potency is read from the fitted curve at half-maximal effect; % is scaled to controls: 0 for no effect and ±100 for the full control effect; nearly all actives have a fitted effect of over 75% in size
# Target sequence (Q96KQ7 913-1193 limits assumed): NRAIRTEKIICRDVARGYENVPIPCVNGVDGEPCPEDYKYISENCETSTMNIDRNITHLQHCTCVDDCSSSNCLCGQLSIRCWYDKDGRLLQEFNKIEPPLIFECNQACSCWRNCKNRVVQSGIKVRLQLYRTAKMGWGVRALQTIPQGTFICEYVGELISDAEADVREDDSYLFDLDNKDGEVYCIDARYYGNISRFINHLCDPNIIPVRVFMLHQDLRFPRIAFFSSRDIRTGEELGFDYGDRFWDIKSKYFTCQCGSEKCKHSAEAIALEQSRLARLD
#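 Step 1: enzyme (final 20 nM) with compound, 15 min RT. Step 2: substrate peptide 500 nM and SAM 20 uM, 2 h RT. Step 3: anti-H3K9me1 antibody and AlphaScreen beads, 10 min, then plate read.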
# PLK1 PBD block – PLK1 (human) polo-box domain binding inhibition; P53350; Plk1 PBD binding of FITC phosphopeptide, fluorescence polarization; Potency, µM, for inactives: max response, negative = inhibition, actives largely listed as inhibitors; 2.8% of 360,000 active; AID 720504; also: potency is read from the fitted curve at half-maximal effect; series mostly up to about 57 µM; % is scaled to controls: 0 for no effect and ±100 for the full control effect; nearly all actives have a fitted effect of over 65% in size
# TbPYK confirm – confirmation of Trypanosoma brucei pyruvate kinase inhibitors | shares compounds with PLK1 PBD block | recombinant TbPYK, Kinase-Glo ATP luminescence | Potency, µM (series often up to 76.9 µM), for inactives: at the top dose activity change, negative = inhibition, most hits filed as inhibitors | 67% of 890 active | AID 720569; also: potency is read from the fitted curve at half-maximal effect; % is scaled to controls: 0 for no effect and ±100 for the full control effect; nearly all actives have a fitted effect of over 70% in size
# TbPYK ADP-Glo – orthogonal confirmation of Trypanosoma brucei pyruvate kinase inhibitors; shares compounds with PLK1 PBD block; recombinant TbPYK, ADP-Glo luminescence, 60 min; Potency, µM (titrated, usually from 76.9 µM), inactives show top-dose activity change, negative = inhibition, actives largely listed as inhibitors; 62% of 890 active; AID 720584; also: potency is read from the fitted curve at half-maximal effect; % is scaled to controls: 0 for no effect and ±100 for the full control effect; nearly all actives have a fitted effect of over 75% in size
# * marks the source's active call; other numbers are inactive results; ? = inconclusive; . = no result shown; [ ] = another dose, or the depositor's remark. Rows were chosen to be rich in hits. Some 12% of all compounds tested hit in one or more screens of this group. Unless noted, calls follow the shape of the dose curve; as a rule, active = well fitted curve in the direction sought with a large enough effect; inconclusive = small, poorly fitted or top-dose-only effect, or another doubt; inactive = no such curve, though single readings can be large; an effect the other way counts as inactive or inconclusive.
SMILES,BAZ2B block,PI5P4Ka inh,HP1b binding inh,JMJD2A Tudor inh,G9a block,PLK1 PBD block,TbPYK confirm,TbPYK ADP-Glo
COc1ccccc1C(=O)NCCCCNC(=O)c1ccccc1OC,.,-1,24%,3%,.,7%,.,.
Cc1cnc(C)c(Nc2nc(C(N)c3ccccc3)cs2)n1 (stereo not drawn),.,1,.,.,.,-3%,.,.
COc1cccc(NC(=O)c2sc3nc(N4CCOCC4)c4c(c3c2N)CCCC4)c1,3%,-23,13%,-10%,?,?,?,?
Cc1noc(NS(=O)(=O)c2ccc(NC(=O)CSc3nc4c(cc3C#N)CCC4)cc2)c1C,?,-11,-1%,25µM*,7.1µM*,?,?,32µM*
O=C(NNC(=O)C1C2C=CC(C2)C1C(=O)O)c1ccccc1 (stereo not drawn),0%,-11,7%,-8%,15%[59 µM],-7%,.,.
CC1CCc2c(sc(Nc3nc4c(F)cccc4s3)c2C(N)=O)C1 (stereo not drawn),-3%,?,-6%,?,10µM*,-6%,8.9µM*,14µM*
C[C@@H]1CCCCO[C@H](CN(C)C(=O)Nc2cccc3ccccc23)[C@@H](C)CN([C@H](C)CO)C(=O)c2cc(N(C)C)ccc2O1,.,-5,.,.,.,0%,3.5µM*,7.1µM*
CCOc1ccccc1N1C(=O)CC(Sc2n[nH]c(-c3ccccc3)n2)C1=O (stereo not drawn),?,-18,13µM*,1.4µM*,1.6µM*,7.5µM*,7.1µM*,13µM*
COc1cccc(CNC(=O)C2CCN(S(=O)(=O)c3cn(C)cn3)CC2)c1,-5%,.,11%,-5%,14%[59 µM],.,.,.
CCOC(=O)C=C(C(=O)OCC)C(=O)OCC,-3%,3,?,-7%,13µM*,11µM*,4.5µM*,7.9µM*
CCOC(=O)c1ccc2c(c1)C1C=CCC1C(C(=O)OCC)N2 (stereo not drawn),45µM*,?,-7%,?,11µM*,-17%,-27%,-16%
CC(C)CN(C(=O)CN1CCN(c2ccc(O)cc2)CC1)c1c(N)n(CC(C)C)c(=O)[nH]c1=O,-6%,-12,50µM*,?,?,-11%,?,?
COC(=O)c1ccc2c(=O)n(Cc3ccc(C(=O)NCCCN4CCC(C)CC4)cc3)c(=S)[nH]c2c1,-25%,6,28%,-23%,35µM*,-11%,18µM*,16µM*
CC(C)(C)OC(=O)C[C@@H]1C/C=C\C[C@@H](CC(=O)N[C@@H](CO)Cc2ccccc2)C(=O)NC[C@@H](c2ccccc2)OC1=O,.,21,23%,-22%,.,-3%,.,.
COc1ccc(O)c(/C=c2/sc3nc4cc(C)c(C)cc4n3c2=O)c1,-8%,?,?,?,2.5µM*,11µM*,10µM*,11µM*
O=C1C(=Cc2ccccc2Cl)CCc2ccccc21,.,-27,.,.,.,-18%,25µM*,9%
CCc1nnc(NC(=O)CCC(=O)N2CCN(c3cc(Cl)ccc3C)CC2)s1,-25%,1,-10%,-34%,7%,?,.,.
CCCNC(=O)c1ccccc1NS(=O)(=O)c1ccc(OC)c(OC)c1,-2%,-2,40%,0%,?,-5%,.,.
O=C(c1ccc2ncsc2c1)N1CCCCC1,3%,-5,44%,-11%,-3%,1%,?,?
CC1(C)CC(=O)C(=Cc2cn(-c3ccccc3)nc2-c2ccccc2)C(=O)C1,.,-3,43%,0%,.,1.2µM*,10µM*,?
COC(CNC(=O)c1ccc(Cn2c(=S)[nH]c3cc4c(cc3c2=O)OCO4)cc1)OC,?,-4,26%,22µM*,?,-1%,2µM*,2.5µM*
CN(C)C(=S)N=Nc1[nH]c2ccccc2c1O,-35%,-9,8%,-25%,7.9µM*,17µM*,5.6µM*,6.3µM*
COC(=O)/C(=N/Nc1ccccc1C)Sc1nnc(C(O)c2ccccc2)n1-c1ccccc1 (stereo not drawn),-8%,-19,24%,-19%,16µM*,-10%,35µM*,35µM*
N#C/C(=C/c1ccc(N2CCOCC2)o1)c1ccc(Br)cc1,45µM*,-26,?,56µM*,7.9µM*,17%,?,35µM*
CSc1ccccc1NC(=O)Cn1nc([N+](=O)[O-])c(Cl)c1C,-18%,-17,7%,-16%,.,?,20µM*,20µM*
SMILES,BAZ2B block,PI5P4Ka inh,HP1b binding inh,JMJD2A Tudor inh,G9a block,PLK1 PBD block,TbPYK confirm,TbPYK ADP-Glo
N=C(CC(O)COc1ccccc1-c1ccccc1)N1CCCCC1 (stereo not drawn),.,.,.,.,24%[59 µM],.,.,.
O=C(Oc1cccc(C(=S)N2CCCCC2)c1)c1ccccc1,-24%,1,18%,-7%,?,-26%,.,.
Cc1csc(NC(=O)c2ccccc2)n1,-3%,1,8%,-16%,15%[0.501 µM],-6%,.,.
CC1(C)Cc2c(C#N)c(SCC(=O)c3ccccc3)nc(N3CCOCC3)c2CO1,-31%,2,-7%,63µM*,22µM*,-21%,10µM*,11µM*
O=C(Nc1ccncc1)c1cc(C2CCCCN2C(=O)CCc2ccccc2)on1 (stereo not drawn),.,0,.,.,.,-11%,.,.
O=C1CC(Sc2cccs2)C(=O)N1c1ccccc1 (stereo not drawn),-1%,0,34%,1%,.,-27%,.,.
O=C(NNC(=O)c1cccc2ccccc12)c1cccc(Cl)c1,.,1,30%,-4%,.,0%,.,.
Cc1ccc(C)c(CSc2nnc(C)n3c2cc2sccc23)c1,-14%,.,31%,-12%,-8%[59 µM],.,.,.
O=S(=O)(Nc1cc(Sc2cccc3cccnc23)c(O)c2ccccc12)c1ccc(F)cc1,?,-19,18µM*,18µM*,2µM*,1.5µM*,1.4µM*,2.2µM*
O=C(N/N=C/c1ccc(N2CCCCC2)o1)c1ccccc1,-9%,1,?,50µM*,10µM*,?,32µM*,32µM*
Cc1ccc2nc(N(CCCN(C)C)C(=O)c3ccc4ncsc4c3)sc2c1,?,?,7%,40µM*,14µM*,21µM*,25µM*,35µM*
Cc1cc(NS(=O)(=O)c2ccc(NC(=O)/C=C/c3ccc(C)o3)cc2)nc(C)n1,-28%,?,-26%,22µM*,8.9µM*,8.4µM*,7.9µM*,11µM*
